Screening data (PubChem BioAssay)
PLK1 PBD block: inhibitors of human PLK1 polo-box domain binding | P53350 | 360,000 compounds, 2.8% hits | Plk1 PBD binding of FITC phosphopeptide, fluorescence polarization | Potency, µM, without a hit: max response, negative = inhibition, usual class: inhibitors; also: series mostly up to about 57 µM; % is scaled to controls: 0 for no effect and ±100 for the full control effect; nearly all actives have a fitted effect of over 65% in size
12-LOX inh: ALOX12 (human) lipoxygenase inhibition | 580,000 compounds, 1.1% hits | Potency, µM (top dose mostly 108 µM), inactives show at the top dose activity change, negative = inhibition, usual class: inhibitors | purified 12hLO, xylenol orange hydroperoxide absorbance | AID 1671190; also: % is scaled to controls: 0 for no effect and ±100 for the full control effect
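Purified human 12hLO (150 nM final) in 25 mM Hepes, 0.01% Triton X-100, pH 7.0 was preincubated 15 min at room temperature with compound. Then 40 uM arachidonic acid was added, 30 min. Hydroperoxide was read by Fe-XO absorbance ratio 573/405 nm.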
JMJD2A Tudor inh: inhibitors of human JMJD2A Tudor domain. AID 504339. AlphaScreen JMJD2A-Tudor / H3K4me3 peptide binding. 390,000 compounds, 4.4% hits. Potency, µM (titrated, usually from 114 µM), for inactives: at the highest dose activity change, negative = inhibition, actives largely listed as inhibitors; also: % is scaled to controls: 0 for no effect and ±100 for the full control effect; nearly all actives have a fitted effect of over 50% in size
BAZ2B block: BAZ2B (human) inhibition; Q9UIF8; 360,000 compounds, 4.4% hits; Potency, µM (highest dose often 114 µM), without a hit: at the highest dose activity change, negative = inhibition, usual class: inhibitors; AlphaScreen BAZ2B-H3K14Ac peptide displacement; AID 504333; also: % is scaled to controls: 0 for no effect and ±100 for the full control effect; nearly all actives have a fitted effect of over 60% in size
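In this displacement format the biotinylated H3(5-23) peptide acetylated at Lys14 serves as ligand at 50 nM, with BAZ2B at 50 nM in PBS pH 7.4 containing 0.01% Tween-20. Donor and acceptor beads are 10 ug/mL final.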
HP1b binding inh: inhibitors of HP1-beta chromodomain binding to methylated histone tails | AlphaScreen HP1-beta / biotin-H3K9me3 peptide binding | Potency, µM (top dose mostly 114 µM), for the others: top-dose activity change, negative = inhibition, hits mostly inhibitors | 390,000 compounds, 0.56% hits | AID 540317; also: nearly all actives have a fitted effect of over 70% in size
Target sequence (P83916 whole entry, looked up): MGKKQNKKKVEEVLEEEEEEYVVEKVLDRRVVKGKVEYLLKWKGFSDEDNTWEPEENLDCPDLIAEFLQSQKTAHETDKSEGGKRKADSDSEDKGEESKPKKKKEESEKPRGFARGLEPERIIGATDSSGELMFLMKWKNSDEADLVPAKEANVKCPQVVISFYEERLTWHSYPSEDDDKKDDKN
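Compound inhibition of the preformed complex between 50 nM HP1-beta and 50 nM biotinylated H3K9me3 peptide was read by AlphaScreen. Buffer was PBS pH 7.4 with 0.01% Tween-20. Incubations ran 30 min at room temperature, with 10 ug/mL donor/acceptor beads.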
G9a inh: G9a (human) methyltransferase inhibition | Q96KQ7 | G9a H3K9 monomethylation, AlphaScreen, 2 h | Potency, µM (highest dose often 102 µM), inactives show top-dose activity, negative = inhibition, most hits filed as inhibitors | 350,000 compounds, 8.8% hits | AID 504332; also: % is scaled to controls: 0 for no effect and ±100 for the full control effect; nearly all actives have a fitted effect of over 75% in size
Target sequence (Q96KQ7 913-1193 limits assumed): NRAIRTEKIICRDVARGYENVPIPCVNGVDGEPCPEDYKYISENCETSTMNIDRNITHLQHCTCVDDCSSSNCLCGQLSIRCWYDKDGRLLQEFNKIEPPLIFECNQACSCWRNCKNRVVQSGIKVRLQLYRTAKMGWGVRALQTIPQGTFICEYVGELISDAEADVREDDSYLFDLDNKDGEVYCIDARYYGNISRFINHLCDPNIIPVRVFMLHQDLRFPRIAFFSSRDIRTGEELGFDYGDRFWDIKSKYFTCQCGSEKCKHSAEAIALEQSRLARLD
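AlphaScreen detection with an anti-monomethyl H3K9 antibody quantified product after a 2 h room-temperature reaction containing 500 nM biotinylated H3K9 peptide, 20 µM SAM and 20 nM enzyme, which had been preincubated 15 min with compound.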
Numbers without * were called inactive; ? = inconclusive; nt = not tested or not shown; [ ] = another dose, or the depositor's remark. Compounds with a hit are over-represented: about 9% of the library has one in this group of screens. Calls follow the shape of the dose curve; as a rule, active = well fitted curve in the direction sought with a large enough effect; inconclusive = small, poorly fitted or top-dose-only effect, or another doubt; inactive = no such curve, though single readings can be large; an effect the other way counts as inactive or inconclusive. Potency is read from the fitted curve at half-maximal effect.

SMILES | PLK1 PBD block | 12-LOX inh | JMJD2A Tudor inh | BAZ2B block | HP1b binding inh | G9a inh
Cc1nnc(NC(=O)CSc2ccc3nnc(-c4ccccn4)n3n2)s1 | -2% | -4% | 79µM* | nt | 34% | -33%
O=c1sc(/C=N/Nc2ccccc2)c(Cl)n1Cc1ccccc1 | -6% | ? | -22% | ? | 12% | 14µM*
CC(=O)NNC(=S)NC1CCCCC1 | nt | 49% | nt | nt | nt | nt
[O-]/[N+](=C\c1ccccc1)c1ccc(Br)cc1 | 15µM* | 0% | ? | ? | -3% | 9%[2.33 µM]
Cc1cc(Cl)ccc1N=c1ssnc1Cl | 1.5µM* | ? | 79µM* | 8.9µM* | 22µM* | 1.8µM*
Cc1nn(CCC(=O)NNC(=S)Nc2ccc(F)cc2)c(C)c1Br | -15% | -24% | -11% | 6% | 20% | ?
COc1ccc2sc(-c3ccccc3OC)c(-c3ccc(SC)cc3)c2c1 | -4% | 0% | nt | nt | nt | nt
COc1cc(/C=C/c2ccc3cccc([N+](=O)[O-])c3n2)ccc1OCC(=O)O | -11% | -26% | -19% | 56µM* | 5% | 40µM*
CC(c1ccccc1)C1C(C#N)=C(N)OC2=C1C(=O)CCC2 (centres undefined) | -5% | 0% | 8% | 10% | 27% | nt
S=C(NCc1ccc(Cl)cc1)Nc1ccc(Br)cn1 | nt | 4.5µM* | nt | nt | nt | nt
CCOC(=O)C1=C2NC(=O)c3ccccc3N2C(=O)C1 | ? | -15% | ? | -28% | ? | 7.9µM*
CCOC(=O)c1c(/N=C/c2cc([N+](=O)[O-])ccc2O)sc(C)c1C | 8% | 35µM* | -10% | ? | 30% | ?
COc1cc2ncc(C(=O)c3ccc(C)cc3)c(N3CCCCC3)c2cc1OC | nt | ? | 56µM* | ? | -11% | 8.9µM*
O=C(N/N=C/c1ccccn1)c1cc(-c2ccccc2Cl)n[nH]1 | -10% | 1% | -34% | 56µM* | 30% | 68%[59 µM]
COc1ccc(N2CC(C(=O)Nc3nnc(SCC(=O)N4CCOCC4)s3)CC2=O)cc1 (centres undefined) | -27% | -9% | -26% | -23% | 5% | 35µM*
COc1cccc(/C=N\NC(=O)c2sc(N)nc2C)c1OC | 27µM* | 27% | -16%[11.4 µM] | -12% | -22% | 8%[12.7 µM]
CCCNC(=O)c1ccc2c(c1)S(=O)(=O)N=CN2CCC | nt | -2% | nt | nt | nt | nt
CC(C)S(=O)(=O)c1csc(C(=O)NN)c1Cl | -14% | ? | -10% | -9% | 32% | 45µM*
CC(=O)Nc1ccc(NC2=CC(=O)c3ccccc3C2=O)cc1 | -8% | -10% | 25µM* | 13µM* | -30% | 2µM*
CN(C(=O)c1ccnc(-c2nnc3ccc(N4CCOCC4)nn23)c1)c1ccccc1 | nt | 32µM* | nt | nt | nt | nt
CSc1nsc(SCC(=O)Nc2ccc(O)c(C(=O)O)c2)n1 | ? | 40µM* | -13% | -14% | 27% | 40µM*
C/C(=C\C(=O)c1ccc(F)cc1)Nc1ccc(N2CCOCC2)cc1 | -2% | -9% | ? | -9% | 3% | 40µM*
O=C(/C=C/c1ccc(F)cc1)NC(=S)NNC(=O)[C@H]1C[C@@H]1c1ccccc1 | -5% | ? | -14% | -3%[57.1 µM] | 23% | 35µM*
Cc1ccc(C)c(NC(=O)CCC(=O)N/N=C/c2cc([N+](=O)[O-])ccc2O)c1 | 38µM* | -17% | 1%[11.4 µM] | -1% | -6% | 0%
CN1CCc2c(sc3c2C(=O)NC(c2cccs2)N3)C1 (centres undefined) | -11% | 361% | ? | -20% | -18% | ?
SMILES | PLK1 PBD block | 12-LOX inh | JMJD2A Tudor inh | BAZ2B block | HP1b binding inh | G9a inh
CC(C)(C)c1ccc(C(=O)NCC(c2cccnc2)N2CCc3ccccc3C2)cc1 (centres undefined) | nt | -23% | ? | 3.2µM* | ? | ?
COc1ccc2sc(C)nc2c1NC(C)=O | -14% | 485% | -11% | 4% | 15% | 0%
Cc1ccc(-n2c(O)c(/C=N/c3ncn[nH]3)c3ccccc3c2=O)cc1 | -8% | -10% | -21% | ? | 8% | 15%[12.7 µM]
O=C(O)COc1ccc(/C=C/c2ccc3cccc([N+](=O)[O-])c3n2)cc1 | -25% | -24% | ? | 56µM* | ? | 28µM*
C=CCOc1c(Br)cc(CNc2ccc3[nH]c(=O)[nH]c3c2)cc1OCC | -6% | 13% | -23% | -19% | 1% | nt
CCCCCC(=O)Nc1nc(C)c(-c2csc(Nc3cc(Cl)ccc3C)n2)s1 | -6% | -26% | ? | ? | -11% | ?
CCOc1ccc(NC(=O)C2CCN(S(=O)(=O)c3ccc4c(c3)N(C(C)=O)CCO4)CC2)cc1 | 3% | 6% | 9% | -16% | 18%[57 µM] | -8%
Cc1onc(-c2ccccc2Cl)c1C(=O)Nc1ccc(-n2nncc2C(C)(C)C)cc1 | -6% | 14% | -14% | -3% | 11% | -50%
COc1ccc(N2C(S)=C(C#N)C(=O)NC23CCCCC3)cc1 | -22% | -26% | -14% | ? | 30% | 35µM*
CC(=O)c1cnc(-c2cccc(Cl)c2)s1 | 1% | 0% | 11% | -15% | 41% | -4%
O=C(O)c1cccc(C(=O)O)c1Br | 0% | -5% | 89µM* | ? | 4% | 9%
C=CC[C@@H](CC(=O)N(CCO)Cc1ccccc1)C(=O)N[C@@H](COC(=O)[C@@H](CC=C)Cc1ccc(F)cc1)Cc1c[nH]c2ccccc12 | 1% | -36% | ? | nt | 27% | nt
CCCC(c1nnnn1Cc1ccco1)N1CCN(c2cc(Cl)ccc2C)CC1 (centres undefined) | 2% | ? | -32% | -31% | 30% | -13%
CC(=O)N(C)c1ccc(C=C2C=Cc3ccccc32)cc1 | ? | ? | 79µM* | nt | ? | nt
CCSc1ccccc1C(=O)NCC(C)C | nt | 11% | nt | nt | nt | nt
CNC(=S)N1N=C(c2ccc(OC)cc2)CC1c1ccc(N(C)C)cc1 (centres undefined) | 1% | -2% | 35µM* | 11µM* | -52% | nt
COc1ccc(N2CCN(C(=O)c3nc(SC)ncc3Cl)CC2)cc1 | nt | -22% | -18% | -30% | 27% | 10µM*
Cc1ccccc1-n1c(SCC(=O)N2CCN(c3ccccc3)CC2)nnc1-c1ccncc1 | 1% | -19% | -22% | 12% | 20% | 45µM*
CCOc1cc(N2CCOCC2)c(OCC)cc1NC(=O)COC(=O)[C@@H]1CCCN1S(=O)(=O)c1ccccc1F | 4% | -18% | -30% | ? | 5% | 45µM*
